Measurements as given in ChEMBL document CHEMBL4513216, “Probing the Open Global Health Chemical Diversity Library for Multistage-Active Starting Points for Next-Generation Antimalarials” (ACS Infect Dis, 2020).
The campaign covered roughly 68,000 compounds. About 2,700 (4%) showed an effect of 50% or more. What follows is part of a selection rich in strong results, with near analogues and random picks from the rest.

What follows are compounds tested on Plasmodium berghei (assay: Screen against P. berghei liver stage (PbLuc), transformed with Luciferase, at 2uM). Details: tested at 2 uM.
Type: functional, HepG2
For `CCNC(c1cccnc1)c1ccc(F)c(C)c1` (centres undefined), the INHIBITION was 1.61%.
`CN(Cc1cnn(C)c1)C(=O)C(c1ccccc1)N1CCSCC1` (centres undefined) gave an INHIBITION of 0.21%.
Compound `CN(Cc1ccccn1)C(=O)C(c1ccccc1)N1CCSCC1` (centres undefined) has an INHIBITION of 19.48%.
With `COCCN1CCC(CNC(=O)C2(c3cccc(C)c3)CC2)CC1` the INHIBITION was 3.9%.
`COCCNC(=O)NC1(c2ccccc2F)CC1` was tested, and the INHIBITION was 54.49%.
In the case of `CCc1cnc(CN(C)C2CCN(CCS(C)(=O)=O)C2)o1` (centres undefined), the INHIBITION is reported as -29.5%.
For `O=C(C1CC1)N1CC2(CCNCC2)C1`, the INHIBITION was 60.6%.
`COc1ccc(CCNC(=O)N2CCN(C)[C@@H]3CS(=O)(=O)C[C@@H]32)cc1` gave an INHIBITION of 43.44%.
With `O=C(c1cc(CC2(NCC3CCCCC3)COC2)no1)N1CCCCC1` the INHIBITION was 54.01%.
For `Cc1cn[nH]c1C1COCCN1C(=O)c1ccc2[nH]nnc2c1` (centres undefined), the INHIBITION was 37.33%.
Compound `O=C(Cn1cccc2cc(-c3ccc(F)cc3)nc1-2)N1CCC(O)CC1` has an INHIBITION of 92.28%.
`N[C@@H]1CC[C@H](C(=O)NCCc2nc(-c3ccccc3)cs2)C1` gave an INHIBITION of 60.18%.
`Cn1cc(CNc2ccc(F)c(N3CCCS3(=O)=O)c2)cn1` showed an INHIBITION of 30.06%.
With `COc1ccnc(N2CCC(=O)N(CC3CC3)C(C(C)C)C2)n1` (centres undefined) the INHIBITION was -61.87%.
`Cc1cnn(CC2CN(Cc3cccnc3)CCO2)c1` (centres undefined) showed an INHIBITION of 41.76%.
`O=C(O)c1cc(-c2cc[nH]n2)cc(S(=O)(=O)N2CCCCCC2)c1` showed an INHIBITION of 23.17%.
`c1ccc(CN2CCOCC3(CCN(C4CCOCC4)C3)C2)cc1` (centres undefined) showed an INHIBITION of -28.17%.
Work on `Cc1nccn1-c1ccccc1CNC(=O)c1cn(CCN)nn1` yielded an INHIBITION of -27.6%.
For `CNC(=O)c1ccc(NC(=O)NC(C)c2cc(C)oc2C)c(C)c1` (centres undefined), the INHIBITION was 41.05%.
Compound `CN(C)C(=O)C1CCC2(CCNCC2)C1` (centres undefined) has an INHIBITION of 26.55%.
With `Cc1ccc(C(=O)N2CCOCC2)cc1NCc1ccsc1` the INHIBITION was 21.24%.
`Cc1cccc(C2(CNC(C)c3nnc(C)o3)CCCC2)c1` (centres undefined) was tested, and the INHIBITION was 38.96%.
`COc1cc(N2CCN(Cc3ccsc3)C(CCO)C2)nc(N)n1` (centres undefined) showed an INHIBITION of 39.92%.
Work on `CNC(=O)c1cccc(CNC(C)c2ccc(F)cc2N(C)C)c1` (centres undefined) yielded an INHIBITION of 55.25%.
With `Cc1nc(C2CCCN(C(=O)c3cc(Cl)c4c(c3)OCO4)C2)no1` (centres undefined) the INHIBITION was 50.05%.
Work on `Cc1nnc(SC2CCN(c3sccc3C#N)C2=O)s1` (centres undefined) yielded an INHIBITION of 57.91%.
`O=C(NC1CCC1)[C@H]1C[C@H]2CN(S(=O)(=O)c3ccccc3)C[C@@H]1O2` showed an INHIBITION of 24.34%.
`CCC[C@H]1CN(Cc2cc(C#N)n(C)c2C)C[C@@H]1N(C)C` gave an INHIBITION of 51.4%.
For `COc1ncccc1CN1C[C@@H]2OCCN(CCN(C)C)[C@@H]2C1`, the INHIBITION was 22.18%.
`CCC(C)NC(=O)Nc1ccc(CN2CCOC2=O)cc1` (centres undefined) gave an INHIBITION of -5.28%.
`CCCC1CCCN(C(=O)Nc2cccnc2OC)CC1` (centres undefined) was tested, and the INHIBITION was 0.73%.
`CCCC(=O)N1CCC(c2ncc3c(n2)CCNC3)CC1` was tested, and the INHIBITION was 5.15%.
`CN(C)[C@@H]1C[C@@H](CO)N(C(=O)Nc2cccc(F)c2F)C1` gave an INHIBITION of -57.1%.
Work on `Cc1noc(C)c1CN1C[C@@H](OCc2ccccn2)[C@H]2OCCC[C@H]21` yielded an INHIBITION of -44.88%.
`CN(Cc1cccnc1)[C@@H]1CN(C(=O)c2ccno2)[C@@H]2CCCO[C@H]12` was tested, and the INHIBITION was -7.88%.
`CCc1cc(NCCNc2ccncc2C)n2nc(C)c(C)c2n1` gave an INHIBITION of -7.77%.
Work on `COCc1nc(C(=O)N2CCCC(n3cccn3)C2)cs1` (centres undefined) yielded an INHIBITION of 21.89%.
`C[C@H]1C[C@H]2CN(Cc3ccccn3)CC[C@@H]2O1` was tested, and the INHIBITION was 66.23%.
With `c1csc(CN2Cc3nccn3CC(Cn3cncn3)C2)n1` (centres undefined) the INHIBITION was -43.55%.
`O=C(CNC(=O)C1CCCC1)NCC(O)c1ccc2ccccc2c1` (centres undefined) was tested, and the INHIBITION was 9.78%.
`Cn1cc(C(O)CNC(=O)c2cc(Br)ccc2Cl)cn1` (centres undefined) showed an INHIBITION of 20.29%.
`COCCN(CCOC)c1ncc(C#N)cc1Cl` was tested, and the INHIBITION was 1.42%.
`COCCN1CCC(CNC(=O)C2(c3cccc(C)c3)CC2)C1` (centres undefined) gave an INHIBITION of 43.79%.
With `CCOC(C)c1noc(CN(C)C(=O)c2cc3ccccn3c2)n1` (centres undefined) the INHIBITION was 52.08%.
`Cc1nc(C)n(CC2CCCN2CCCOc2ccc(F)cc2)n1` (centres undefined) gave an INHIBITION of -8.1%.
`CC(C)CNC(=O)CNc1c(NCc2ccco2)c(=O)c1=O` was tested, and the INHIBITION was 10.93%.
Compound `CN(Cc1ccc(F)cc1)C(=O)CN1CCCC(Cn2cncn2)C1` (centres undefined) has an INHIBITION of 2.08%.
`CC(C)OCCN1CCc2cncnc2C1` was tested, and the INHIBITION was 62.51%.
In the case of `Cc1c(O)cccc1C(=O)N1CCCC2(C1)C(=O)N(C)c1ccccc12` (centres undefined), the INHIBITION is reported as -91.67%.
Compound `O=C1NCCN(CC2CC2)C12CCN(Cc1ccco1)CC2` has an INHIBITION of 61.9%.
Compound `Cc1cnn(CC(C)NCc2nc(-c3cccnc3)no2)c1` (centres undefined) has an INHIBITION of -36.24%.
`Cc1cnn(CC2CCCCN2Cc2ncc(C(C)(C)C)o2)c1` (centres undefined) gave an INHIBITION of 30.91%.
`COCCN1CCC2(CC1)CC(c1cccnc1)C(=O)N2C` (centres undefined) showed an INHIBITION of 11.98%.
With `O=C(NCC(F)(F)F)C1CSCN1S(=O)(=O)c1ccccc1F` (centres undefined) the INHIBITION was 14.06%.
For `Cc1ccccc1CN1CCC(NCC2CNc3ccnn3C2)CC1` (centres undefined), the INHIBITION was -4.7%.
Work on `Cc1cc(C)nc(N2CCC(CNC(=O)c3cnccn3)CC2)n1` yielded an INHIBITION of 95.75%.
With `Cc1nc(C)c(S(=O)(=O)NC(=O)c2ccoc2)s1` the INHIBITION was 44.86%.
For `Cc1ccc(CN2C(=O)CCC23CCC(NC2CCOC2)CC3)cc1` (centres undefined), the INHIBITION was 29.85%.
With `O=C(NC(c1ccc(Cl)cc1)c1cccnc1)C1CC1` (centres undefined) the INHIBITION was -58.01%.
In the case of `C[C@@H]1C(=O)NC[C@H]2CN(Cc3ccsc3)C[C@H]21`, the INHIBITION is reported as -66%.
`CSc1nccc(N2CCC3(CCCN(CCc4ccccc4)C3)C2)n1` (centres undefined) gave an INHIBITION of -31.44%.
Compound `Cc1ccc(-c2nc(CN3CCOC(Cn4cccn4)C3)co2)cc1` (centres undefined) has an INHIBITION of 1.02%.
In the case of `COCCN(Cc1cccc(O)c1)Cc1ccccc1F`, the INHIBITION is reported as 35.48%.
In the case of `Cc1cc(C)cc(OCC(=O)N2CCCN(CC(N)=O)CC2)c1`, the INHIBITION is reported as -28.76%.
`CN1CCC2(C=C(C(=O)N(C)C)c3ccccc32)CC1` gave an INHIBITION of -10.89%.
`CNC(=O)CN1C(=O)CCC12CCCN(CCc1ccccc1)C2` (centres undefined) showed an INHIBITION of 0.2%.
For `CC(C)c1n[nH]c(C(=O)Nc2cc[nH]n2)c1Br`, the INHIBITION was 11.18%.
In the case of `COc1ccc(CN2CCOC[C@H](Oc3cccnc3)C2)cc1`, the INHIBITION is reported as 27.04%.
Compound `NC1(C(=O)N2CCC(c3cc(-c4ccccc4Cl)n[nH]3)CC2)CCC1` has an INHIBITION of 54.07%.
`CC(C)CCN1C[C@@H]2C[C@H](C(=O)Nc3ccccc3)[C@H](C1)O2` showed an INHIBITION of 73.15%.
`CCn1nc(C)c(CN(CCOC)C(=O)c2cnc(C)nc2O)c1C` was tested, and the INHIBITION was 48.68%.
For `CC(=O)N(Cc1ncc(C)o1)C1CCN(CCc2cnn(C)c2)C1` (centres undefined), the INHIBITION was 9.83%.
Work on `CCn1nc(C)c2c1cnn2CCNS(=O)(=O)Cc1ccccc1` yielded an INHIBITION of 16.97%.
`Cn1ncc2c1CCCN(C(=O)C1CCC1)C2` showed an INHIBITION of 7.46%.
